# High-throughput results as filed in PubChem BioAssay.
# This is a sample that favours compounds with a hit; in the whole collection about 6.9% have one here.
# Mdm2-MdmX inh = inhibitors of human Mdm2-MdmX association, primary screen, cell-based, luminescence, split luciferase, SaOS-2, uHTS; inhibition, % at 8 µM; 3% of 330,000 active; AID 485346, 2010; Protein Mdm4 (Homo sapiens) + E3 ubiquitin-protein ligase Mdm2 (Homo sapiens), …; SaOS-2 split-luciferase Mdm2/MdmX complementation;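 active = inhibition of at least 50% at 8 µM in the primary screen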
# Target sequence (O15151 whole entry, looked up): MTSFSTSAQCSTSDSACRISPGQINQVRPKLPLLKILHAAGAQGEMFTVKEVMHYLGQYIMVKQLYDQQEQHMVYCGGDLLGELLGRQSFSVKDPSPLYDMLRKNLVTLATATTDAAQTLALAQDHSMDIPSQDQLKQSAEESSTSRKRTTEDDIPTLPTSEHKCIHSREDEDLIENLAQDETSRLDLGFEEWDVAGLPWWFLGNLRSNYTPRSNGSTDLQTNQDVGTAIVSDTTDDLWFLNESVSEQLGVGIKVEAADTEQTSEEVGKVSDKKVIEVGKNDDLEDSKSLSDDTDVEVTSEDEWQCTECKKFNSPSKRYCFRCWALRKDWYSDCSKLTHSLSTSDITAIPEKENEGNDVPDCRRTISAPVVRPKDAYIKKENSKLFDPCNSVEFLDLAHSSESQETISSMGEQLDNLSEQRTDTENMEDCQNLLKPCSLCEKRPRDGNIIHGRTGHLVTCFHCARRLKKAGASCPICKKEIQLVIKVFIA
# Target sequence (Q00987 whole entry, looked up): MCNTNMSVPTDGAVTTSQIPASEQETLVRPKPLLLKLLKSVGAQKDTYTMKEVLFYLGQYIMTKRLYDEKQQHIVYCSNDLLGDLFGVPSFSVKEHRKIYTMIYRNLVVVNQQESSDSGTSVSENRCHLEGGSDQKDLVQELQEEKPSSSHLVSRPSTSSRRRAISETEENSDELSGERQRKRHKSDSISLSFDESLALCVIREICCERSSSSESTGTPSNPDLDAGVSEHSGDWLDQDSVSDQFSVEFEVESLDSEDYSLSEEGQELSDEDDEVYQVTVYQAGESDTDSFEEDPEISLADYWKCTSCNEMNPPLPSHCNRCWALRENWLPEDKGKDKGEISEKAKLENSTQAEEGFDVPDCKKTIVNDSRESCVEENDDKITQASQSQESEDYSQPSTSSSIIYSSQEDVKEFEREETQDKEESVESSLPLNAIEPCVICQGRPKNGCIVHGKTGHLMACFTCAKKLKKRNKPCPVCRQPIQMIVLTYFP
# MPTP block = mitochondrial permeability transition pore inhibitors, primary screen, biochemical, isolated mouse mitochondria, absorbance; AID 602449, 2012; Ca2+ swelling absorbance, 30 min; inhibition, % at 10 µM; 1.4% of 360,000 active;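 active = inhibition of 50% or more, scaled per plate between neutral and stimulator controls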;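 also: 0% = DMSO wells given calcium and 100% = 1 mM EGTA wells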
# CSC inhib = cancer stem cell viability inhibitors, primary screen, luminescence; cancer stem cell-like cells viability; inhibition, % at 7.5 µM; 1.1% of 300,000 active; AID 2717, 2010; in the data active = inhibition above about 75%; tested in HMLE shEcad cells
# NR3A LBD binder = binders of NR3A ligand-binding domain, primary screen, biophysical, differential scanning fluorimetry, uHTS | NR3A LBD differential scanning fluorimetry, Tm shift; 0% = protein alone, 100% = glycine-bound protein | Tm shift relative to glycine control, % at 25 µM | AID 1259313, 2017 | Glutamate receptor ionotropic, NMDA 3A (GRIN3A) ligand-binding domain | 2.5% of 340,000 active;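 active = melting temperature shift of at least 10% of the positive control shift, at one fixed dose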
# Beta cell apopt = inhibitors of cytokine-induced beta cell apoptosis, primary screen, luminescence. 0.8% of 300,000 active. AID 435005, 2010. INS-1E cytokine-induced death, ATP luminescence, 48 h; percent of positive-control rescue, neutral wells zero. protection from apoptosis, % (test concentration not listed);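 active = Every replicate reaches about 75%, or at least half do and their mean reaches it too, limit read from the data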;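 also: 0% = cytokine-treated negative control wells and 100% = positive control rescue; higher means more ATP so stronger rescue from cytokine killing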
# SKKanGAS inh = S. pyogenes SKKanGAS growth inhibitors in kanamycin, primary screen, streptokinase expression inhibitor project, SKKanGAS strain, BacTiter-Glo luminescence. 6 h. inhibition, % at 7.5 µM. 1.3% of 300,000 active;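 active = mean replicate score, as percent of positive control median, at least 50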;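 also: strain carries kanamycin resistance gene driven by streptokinase promoter and grows in 40 µg/ml kanamycin; loss of luminescence reflects streptokinase promoter inhibition or plain growth inhibition; 0% = median of DMSO wells and 100% = positive control at its reference dose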
# Mdm2 MdmX conf = Mdm2-MdmX complex disruptors, retested hits, confirmation, luminescence, single concentration | shares compounds with Mdm2-MdmX inh | Mdm2-MdmX binding, luminescent assay | inhibition, % at 8 µM | 55% of 10,000 active; in the data active = inhibition above about 40%
# FLuc counter = full-length luciferase signal inhibition, confirmation, counter-screen for Mdm2/MdmX interaction inhibitor project, cell-based, single concentration, SaOS-2. shares compounds with Mdm2-MdmX inh. SaOS-2 full-length luciferase counterscreen, luminescence. inhibition, % at 8 µM. 77% of 6,200 active. AID 504607, 2011;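 active = mean inhibition at 8 µM reaching about 37%, which flags the compound as non-specific, limit read from the data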;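 also: p53-null SaOS-2 cells with luciferase driven by a doxycycline-inducible promoter; compound on cells about two nights before reading with doxycycline added after day one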
# * = called active by the depositor; x = no result given.
SMILES,Mdm2-MdmX inh,MPTP block,CSC inhib,NR3A LBD binder,Beta cell apopt,SKKanGAS inh,Mdm2 MdmX conf,FLuc counter
COc1ccc(-c2cc3cc(OC)c(OC)cc3cn2)cc1,-10,1,x,-5,-3,x,x,x
CCCCCC1CC(=O)NC1(C(=O)OCC)C(=O)OCC (stereo not given),x,1,x,0,x,x,x,x
CSc1nnc2c3ccccc3n(Cc3ccccc3)c2n1,44,1,-5,3,5,1,x,x
Nc1cc(S(=O)(=O)Nc2ccccc2Cl)ccc1N1CCOCC1,-9,28,-13,0,3,4,x,x
CC(=O)Nc1cccc(NC(=O)CSc2ccc(-c3ccccn3)nn2)c1,21,0,0,1,1,7,x,x
CC(C)(C)c1nc(SCC(=O)Nc2nc3c(s2)CCCC3)c2ccccc2n1,98*,1,119*,-2,24,19,93*,54*
COc1ccc(OC)c(Nc2nc3ccc(C)cc3n3cnnc23)c1,47,1,12,1,14,-5,x,x
COc1ccc(/C(C)=N/NC(=O)c2nnn(-c3nonc3N)c2-c2cccs2)cc1,59*,-1,-4,0,-1,-3,-2,x
COc1ccc2cc3c(N)nn(C(=O)c4cccc([N+](=O)[O-])c4)c3nc2c1,88*,-1,-10,-2,-19,0,67*,32
COc1ccc2c(C(=O)CCl)c[nH]c2c1,57*,3,-3,-16,-35,2,53*,24
Cc1cc(C)c2nc(Cl)c(CN(Cc3ccco3)C(=O)Nc3ccccc3C)cc2c1,63*,0,53,0,11,11,53*,98*
Cc1cccc(NC(=O)c2ccc(S(=O)(=O)N3CCOCC3)cc2)c1C,2,-1,2,-1,2,3,x,x
O=C(Nc1ccc(F)cc1)c1ccccc1F,27,-2,7,1,3,-1,x,x
CN[C@H]1CCc2cc(OC)c(OC)c(OC)c2-c2ccc(OC)c(=O)cc21,68*,-1,46,3,60,0,56*,104*
COc1ccc(CCN2CC(C(=O)NCCc3cccc(F)c3)CCC2=O)cc1 (stereo not given),-2,-1,x,-1,x,-2,x,x
CC(C)C[C@H](NC(=O)c1[nH]cnc1C(=O)Nc1ccccc1)C(=O)OC(C)(C)C,57*,1,-15,-8,36,63*,15,x
CCOc1cc(CNCCCN2CCOCC2)cc(Br)c1OCC(=O)Nc1cccc(C(F)(F)F)c1,98*,4,14,-1,69,-14,71*,45*
CCCOc1ccc(C(=O)CCNC(Cc2c[nH]c3ccccc23)C(=O)O)cc1 (stereo not given),87*,0,1,4,-17,-3,21,x
CCN(CC)C1CCN(C(=O)c2ccc(OC3CCN(CCc4ccccc4)CC3)cc2)C1 (stereo not given),56*,2,3,-3,1,5,44*,74*
COc1cc(/C=N/O)ccc1OCc1ccc(C(=O)O)cc1,83*,0,-10,-4,-1,13,78*,21
Cc1ccnc(Nc2cccnc2)n1,x,1,x,x,x,x,x,x
CC1CCCCC12NC(=O)N(CC(=O)N1CCN(S(=O)(=O)/C=C/c3ccccc3)CC1)C2=O (stereo not given),-15,-1,-19,2,5,x,x,x
OCCCn1c(C2CCCN2c2nc(-c3ccc(F)cc3)cs2)nc2cc(Cl)c(N3CCCCC3)cc21 (stereo not given),63*,1,1,-3,-8,17,-6,x
CCOC(=O)c1sc(NC(=O)CSc2nc(-c3ccco3)cc(C(F)(F)F)n2)c(C(=O)OC)c1C,73*,1,14,2,-6,9,29,17
O=C(c1sccc1-c1ccccc1)N1CCN(S(=O)(=O)c2ccccc2F)CC1,27,1,-1,1,0,-8,x,x
SMILES,Mdm2-MdmX inh,MPTP block,CSC inhib,NR3A LBD binder,Beta cell apopt,SKKanGAS inh,Mdm2 MdmX conf,FLuc counter
Cc1cc2c(cc1S(=O)(=O)N(C)Cc1ccccc1)OCC(=O)N2,17,-2,-10,3,-4,1,x,x
N=c1n(CC(=O)c2cccc([N+](=O)[O-])c2)c2ccccc2n1Cc1ccccc1,92*,2,24,-7,25,13,5,x
Cc1cc(=O)oc2c(C)c(OCC(=O)c3ccccc3)ccc12,49,0,-8,-1,-2,2,x,x
CCC(C)[C@H](NS(=O)(=O)c1ccc(C)cc1)C(=O)N1CCC(C(=O)N2CCC(C(N)=O)CC2)CC1 (stereo not given in full),5,-1,-10,-1,-2,4,x,x
COc1cc(-c2noc(C)c2-c2ccc(N(C)C)nc2)cc(OC)c1OC,86*,-2,70,1,42,-2,79*,88*
CCN(CCNCC(O)COc1ccccc1C(C)C)c1cccc(C)c1 (stereo not given),68*,4,100*,x,29,15,41*,75*
CCn1c(Oc2ccccc2F)nc2c1c(=O)n(C)c(=O)n2C,68*,1,-8,1,-14,22,66*,23
Cc1ccc(C)c(NC(=O)c2nc(-c3ccccc3)n(-c3ccccc3)n2)c1,38,0,-8,1,5,1,x,x
O=C(Nc1nc(-c2ccccn2)cs1)c1cccc(-n2cnnn2)c1,77*,0,32,-1,76*,53*,69*,26
Cc1ccc2c(c1)N(C(=O)CCC(=O)NCCCN1CCN(C)CC1)CCO2,13,-2,x,-1,-6,4,x,x
